The list is not random: actives were taken first. Their share in the collection is about 11%.
FLuc inh: Firefly luciferase inhibition profiling of diverse chemical library using quantitative high-throughput screening. Luciferin 4-monooxygenase (Photinus pyralis), P08659. purified P. pyralis luciferase, luminescence, biochemical. Potency, µM (series often up to 115 µM), usual class: inhibitors. actives 2.5% (n = 76,000); further: nearly all actives have a fitted effect of over 65% in size
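Purified 10nM P. pyralis luciferase with 10uM D-luciferin and 10uM ATP in 50mM Tris acetate pH 7.5, 10mM Mg acetate, 0.01% Tween-20, 0.05% BSA. qHTS titration; luminescence read by CCD imager.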
NIH3T3 tox: Cytotoxic Profiling in NIH 3T3 Cell Line of Diverse Libraries Using Quantitative High-Throughput Screening | Potency, µM (titrated, usually from 96.7 µM), most hits filed as inhibitors | AID 1345082, 2018 | actives 4.3% (n = 94,000) | NIH 3T3 viability, CellTiter-Glo ATP luminescence, 48-72 h; further: nearly all actives have a fitted effect of over 55% in size
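First NIH 3T3 cells are plated at 400 cells/well; next compound is pinned in; then plates incubate 48 or 72 hr at 37 °C; finally CellTiter-Glo is added and luminescence read after 10 min.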
NPR1 antag: Natriuretic polypeptide receptor (hNpr1) antagonism - Primary qHTS; HEK293 hNpr1 GloSensor cGMP, ANP-stimulated luminescence; Potency, µM (doses to about 46.3 µM), most hits filed as inhibitors; actives 1.6% (n = 76,000); AID 1347048, 2019; calls by dose curve; further: nearly all actives have a fitted effect of over 60% in size
Target sequence (P16066 whole entry, looked up): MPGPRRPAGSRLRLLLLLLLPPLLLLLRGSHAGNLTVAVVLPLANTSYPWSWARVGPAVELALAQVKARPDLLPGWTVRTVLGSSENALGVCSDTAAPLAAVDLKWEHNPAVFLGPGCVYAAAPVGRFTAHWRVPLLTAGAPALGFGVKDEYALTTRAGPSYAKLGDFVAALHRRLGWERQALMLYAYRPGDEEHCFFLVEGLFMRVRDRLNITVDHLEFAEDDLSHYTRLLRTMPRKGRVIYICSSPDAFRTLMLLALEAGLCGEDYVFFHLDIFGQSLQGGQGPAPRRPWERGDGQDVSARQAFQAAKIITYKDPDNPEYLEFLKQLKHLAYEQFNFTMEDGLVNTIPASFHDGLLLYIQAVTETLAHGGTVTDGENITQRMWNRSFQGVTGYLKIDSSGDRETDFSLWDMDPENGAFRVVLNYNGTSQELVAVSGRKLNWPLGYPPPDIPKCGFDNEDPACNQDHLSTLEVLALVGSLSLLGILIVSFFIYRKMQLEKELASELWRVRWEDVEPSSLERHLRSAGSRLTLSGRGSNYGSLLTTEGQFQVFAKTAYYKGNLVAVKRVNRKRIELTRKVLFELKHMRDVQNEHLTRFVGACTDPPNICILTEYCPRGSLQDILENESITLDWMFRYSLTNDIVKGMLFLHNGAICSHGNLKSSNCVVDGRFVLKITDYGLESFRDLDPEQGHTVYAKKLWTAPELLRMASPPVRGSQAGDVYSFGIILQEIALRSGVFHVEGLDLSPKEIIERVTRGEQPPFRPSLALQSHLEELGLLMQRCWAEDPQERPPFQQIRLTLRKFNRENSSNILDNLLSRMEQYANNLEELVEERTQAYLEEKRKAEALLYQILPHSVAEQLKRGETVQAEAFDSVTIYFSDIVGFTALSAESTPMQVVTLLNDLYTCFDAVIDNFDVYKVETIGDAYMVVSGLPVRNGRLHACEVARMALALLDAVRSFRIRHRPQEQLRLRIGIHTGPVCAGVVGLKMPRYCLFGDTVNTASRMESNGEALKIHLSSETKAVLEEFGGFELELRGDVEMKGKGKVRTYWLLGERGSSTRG
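HEK293 cells stably expressing human Npr1 and cGMP GloSensor pGS-40F, loaded 2 h with 2% GloSensor reagent, given compound 30 min at room temperature. Luminescence read before and 20 min after 0.1 nM hNppA.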
HEK cytotox: Cytotoxic Profiling in HEK 293 Cell Line of Diverse Libraries Using Quantitative High-Throughput Screening; HEK 293 viability, ATP luminescence (CellTiter-Glo), 48-72 h; AID 1345083, 2018; actives 6.6% (n = 94,000); Potency, µM (titrated, usually from 115 µM), hits mostly inhibitors; further: nearly all actives have a fitted effect of over 60% in size
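Cytotoxicity was scored by loss of ATP-coupled luminescence (CellTiter-Glo) in HEK 293 cells. Compound treatment ran 48 or 72 hr at 37 degree Celsius, 5% CO2, 95% humidity.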
Numbers stand for hits; - = inactive; ? = inconclusive; . = no result given. Unless noted, the call rests on the fitted dose curve; in most records, active means well fitted curve in the direction sought with a large enough effect; inconclusive means small, poorly fitted or top-dose-only effect, or another doubt; inactive means no such curve, though single readings can be large; an effect the other way counts as inactive or inconclusive.

SMILES	FLuc inh	NIH3T3 tox	NPR1 antag	HEK cytotox
OCC1CN(C2CCC2)CC12CCN(Cc1ccsc1)CC2 (stereo not given)	-	?	-	89µM
COc1cccc(Nc2ncc3c(n2)C(C)(C(=O)NC2CCOCC2)CC3)c1 (stereo not given)	-	40µM	-	89µM
CC1(C)[C@H]2CC[C@@H](CN[S+](=O)([O-])c3ccccc3)[C@@H]1C2	-	?	-	79µM
COc1ccccc1-c1nccc2c(=O)cc(C3=CCOCC3)oc12	-	13µM	-	63µM
O=C(Cc1cccc(Cl)c1)NC1CCN(C(=O)c2ccc(-c3cncnc3)cc2)CC1	.	-	.	-
O=C(c1ccoc1)N1CCC(Oc2cccnc2)C1 (stereo not given)	-	-	-	-
Cc1cccc(CN2CCOc3c(O)cc(-c4ccccc4C)cc3C2)n1	-	?	-	?
O=C(c1ccccc1F)N1CCCC(c2nn(-c3ccccn3)c(=O)[nH]2)C1 (stereo not given)	.	-	.	?
O=C(Cc1ccccc1)NC1CN(c2ccnc3ccnn23)C1	.	-	.	-
O=C(c1cccs1)N1CCCn2cc(-c3ccccc3F)nc21	22.4µM	-	-	?
Cc1cccc(N(C)C(=O)Cn2c(-c3cccc(Cl)c3)nc(C)c(CCO)c2=O)c1	-	?	-	35.5µM
Cc1cc(C)c(S(=O)(=O)NCCn2c(C)cnc2C2CC2)c(C)c1	-	?	-	?
OC(c1cccc(C(F)(F)F)c1)c1nc(Nc2ccc(F)cc2)n[nH]1 (stereo not given)	-	?	-	79µM
COc1ccc(-c2cc(N3CCCC(NC(=O)c4ccccc4Br)C3)n[nH]2)cc1 (stereo not given)	?	?	-	?
CN(C)c1ccc(CN[C@H]2CC(C)(C)[C@@H]3C[C@@](C)(O)CC[C@]23CCC(=O)NCCc2c[nH]c3ccccc23)cc1	-	17.8µM	-	17.8µM
Cc1ccc(C(=O)N(CC(C)C)CC2CN(C(=O)c3ccc(Cl)c(Cl)c3)CCO2)cc1 (stereo not given)	-	?	-	44.7µM
CC(=O)N1CCC(c2nnc3n2C(C(=O)NC2CCCCCC2)CC3)CC1 (stereo not given)	.	-	.	-
CC(C)CNC(=O)c1ccc2c(c1)NC(C)(COc1ccc3[nH]ccc3c1)CO2 (stereo not given)	-	89µM	-	?
O=C(Nc1ccc2c(c1)OCCO2)N1CCCC1c1nc(CCOCC2CCCC2)no1 (stereo not given)	?	-	-	?
CN(Cc1ccc(-c2ccccc2)cc1)Cc1nccs1	44.7µM	?	10µM	?
COc1ccc(-c2noc(-c3nc(C(C)C)no3)n2)cc1	11µM	-	-	?
CN(C)C(=O)CN1C(=O)CO[C@H](c2ccc(NS(=O)(=O)Cc3ccccc3)cc2)[C@H]1CO	-	-	-	-
COCC1CN(C(C)=O)CC12CCN(C(=O)Cc1cccc(F)c1)CC2 (stereo not given)	-	-	-	-
CC(C)c1ccc(CN2CC(CNc3cccnc3)C3(C2)CN(c2ccccc2)C3)cc1 (stereo not given)	-	35.5µM	?	50.1µM
CN(C)c1cccc(-c2cnc(Nc3ccncc3)c3c2CCO3)c1	-	50µM	-	56µM
SMILES	FLuc inh	NIH3T3 tox	NPR1 antag	HEK cytotox
Cc1ccc(C(=O)N2CCC(Cc3nc(-c4ccccc4)n[nH]3)CC2)cn1	.	-	.	-
CCCCCNC(=O)CC(c1cccc(OC)c1OC)c1c[nH]c2c(CC)cccc12 (stereo not given)	-	?	-	44.7µM
CC(C)(C)C1CN(Cc2ccccc2)C(=O)c2cccnc2O1 (stereo not given)	.	-	.	?
COc1ccc(S(=O)(=O)NC2CCN(c3ccc(=O)n(C)n3)CC2)cc1	.	-	.	?
Cc1cc(-c2cc3c(nc2-c2ccccc2)nc(C(=O)NC2CCN(C)CC2)n3C)ccn1	-	25.1µM	-	?
Cc1ccsc1-c1[nH]nc2ncc(-c3ccccc3F)nc12	-	?	-	70.8µM
Cc1cn2nc(C(=O)Nc3ccccc3)cc2c(N(C)Cc2ccccc2)n1	-	?	-	?
COc1ccc(-c2cc(C(=O)NC3CCC3)c3cnn(C)c3n2)cc1	.	-	.	-
Cc1ccc(C(=O)NC2CCN(c3cc(-c4ccccc4)[nH]n3)C2)cc1C (stereo not given)	-	?	-	?
CCN1c2cc(C(=O)Nc3cccc(Br)c3)ccc2C(=O)N2CCCCC21 (stereo not given)	-	17.8µM	-	17.8µM
CC(C)Cn1c(=O)c(C(=O)N2CCN(C(=O)c3ccccc3F)CC2)nc2cccnc21	.	-	.	-
Cc1cc(C)cc(-c2ccc(CN3CCCC(NC(=O)c4ccncc4)C3)cc2)c1 (stereo not given)	.	25µM	.	28µM
CC(=O)N1Cc2ccccc2CC2(CCCN(CCc3ccccc3)C2)C1 (stereo not given)	.	-	.	?
O=C(NCc1cccc(F)c1)C1(c2ccc(Cl)cc2)CCOCC1	.	-	.	?
O=C(NCCc1ccc(Cl)cc1)c1ccc2oc(-c3ccccn3)nc2c1	.	-	.	?
CCC1(N2CCN(S(=O)(=O)c3ccc4c(c3)CCCC4)CC2)CCN(C(=O)NC)C1 (stereo not given)	-	-	-	?
O=C(NCCNC(=O)C1CCCC1)c1cccc(-c2ccsc2)c1	.	?	.	79µM
NC(=O)Cc1c[nH]c2ncc(-c3cccc(OC(F)(F)F)c3)cc12	-	?	-	?
COC(=O)N1CCC(C(=O)N2CCC(c3nc4ncccc4[nH]3)CC2)CC1	.	-	.	-
O=C(NCC1CC1)c1cc2n(n1)CC(c1ccc(Cl)cc1)OC2 (stereo not given)	-	40µM	-	?
CCC1(N2CCN(S(=O)(=O)c3cccc4cccnc34)CC2)CCN(C(=O)NC)C1 (stereo not given)	-	?	-	-
COCCNC(=O)c1ccc2oc(-c3ccncc3)nc2c1	.	-	.	-
COC1CN(c2cccc(F)c2)C12CCN(S(=O)(=O)c1cccs1)CC2 (stereo not given)	.	?	.	18µM
CC(C)c1ccc(CC(=O)N2CCCc3ncc(C(=O)Nc4ccc5[nH]ccc5c4)cc32)cc1	-	?	-	35.5µM
COc1ccc(-c2cnc3[nH]cc(CC(=O)NCc4cccnc4)c3c2)cc1OC	-	15.8µM	-	?
SMILES	FLuc inh	NIH3T3 tox	NPR1 antag	HEK cytotox
CNC(=O)C1(N2CCC[C@H]2C(=O)NCc2ccccc2)CCCCC1	-	-	-	-
O=C1N(CC2CCC2)CCCC12CCN(Cc1ccc(-c3ccn[nH]3)s1)C2 (stereo not given)	-	-	-	?
CCOC(=O)CNC(=O)c1cc(-c2ccc(Cl)cc2)cn1C	-	-	-	-
CC(=O)N1CCN(C(=O)C2CCN(c3nccc(Nc4ccc(C)cc4)n3)CC2)CC1	.	-	.	-
COc1cccc(C(=O)N2CCC(n3cc(-c4nc(-c5ccccc5)no4)nn3)C2)c1 (stereo not given)	?	?	11µM	?
CCc1ncc2c(N3CC4CCC(C3)N4CC(F)(F)F)nc3ccccc3n12	.	?	.	40µM
O=C(c1ccccc1)N1CCc2nc(-c3ccccc3)nc(-c3ccc(Cl)cc3)c2C1	-	?	-	?
